# The supplement of paper PMC4709259
# ± gives the standard deviation.
# Test system: Jurkat
# Assay: mean cell size (FSC-A) relative to DMSO control (fraction of control); higher = larger cells
# Details: 48 h
# In short: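 Jurkat cells seeded at 600 cells/µl were incubated 1 h, then exposed for 48h to the Enzo Screen-Well FDA Approved Drug Library v2.0 at 25µM in 0.9% (v/v) final DMSO. Drugs that cut counts below 20% of controls were diluted 10-fold and retested, down to 25nM. Cell count and mean cell size (forward scatter area) were read on an Accuri C6 flow cytometer, relative to solvent-only controls. Plates held 6-12 controls; values are means of 3 biological replicates.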
row,Compound,mean cell size
1,Cc1cccc(Nc2ccccc2C(=O)O)c1C [Mefenamic Acid] (concentration: 25 µM),0.938 ± 0.025
2,CCOC(=O)[C@H](CCc1ccccc1)N[C@@H](C)C(=O)N1[C@H](C(=O)O)C[C@@H]2CCC[C@@H]21 [Ramipril] (concentration: 25 µM),1.01 ± 0.029
3,C=C(c1ccc(C(=O)O)cc1)c1cc2c(cc1C)C(C)(C)CCC2(C)C [Bexarotene] (concentration: 2.5 µM),0.942 ± 0.017
4,Nc1nc2c(ncn2COCCO)c(=O)[nH]1 [Acyclovir (Acycloguanosine) Zovirax] (concentration: 25 µM),0.977 ± 0.028
5,CCCCC(C)(O)C/C=C/[C@H]1[C@H](O)CC(=O)[C@@H]1CCCCCCC(=O)OC (mixture of isomers) [Misoprostol] (concentration: 25 µM),0.939 ± 0.037
